# Experimental data taken from the supplement of paper PMC6522484.
# ± gives the standard deviation of the averaged measurements.
# Assays:
# DLD1 [1] = assay: cell viability (CellTiter-Glo) relative to plate median (fraction of plate median); higher = more viable cells; conditions: 10 µM, treatment time 24 h
# In short: (§1)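 Colorectal cancer cells expressing a stably transduced lentiviral TCF/Wnt firefly luciferase reporter were treated in 384-well plates with kinase inhibitor library compounds at a final 10 µM for 24 h. Firefly luciferase or CellTiterGlo luminescence was then read on parallel plates. Well signals were normalised to the plate median (webcellHTS2, additive, no log transformation) and averaged over two independent replicates.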
# HCT116 [2] = assay: as above; conditions: 10 µM; treatment time 24 h; reporter: TCF4/Wnt
# In short: as §1
# SW480 [3] = assay: as above; conditions: 10 µM; treatment time 24 h; reporter: 7TFP
# In short: as §1
# DLD1 [4] = assay: TCF/Wnt firefly luciferase reporter signal relative to plate median (fraction of plate median); higher = higher Wnt reporter signal; conditions: 10 µM, treatment time 24 h
# In short: as §1
# HCT116 [5] = assay: as above; conditions: 10 µM; treatment time 24 h; reporter: TCF4/Wnt
# In short: as §1
# SW480 [6] = assay: as above; conditions: 10 µM; treatment time 24 h; reporter: 7TFP
# In short: as §1
Compound,cell viability (DLD1 [1]; reporter: 7TFP),cell viability (DLD1 [1]; reporter: TCF4/Wnt),cell viability (HCT116 [2]),cell viability (SW480 [3]),TCF/Wnt firefly luciferase reporter signal (DLD1 [4]; reporter: 7TFP),TCF/Wnt firefly luciferase reporter signal (DLD1 [4]; reporter: TCF4/Wnt),TCF/Wnt firefly luciferase reporter signal (HCT116 [5]),TCF/Wnt firefly luciferase reporter signal (SW480 [6])
O=C(O)c1ccc(Nc2ncc3c(n2)-c2ccc(Cl)cc2C(c2c(F)cccc2F)=NC3)cc1,1.06 ± 0.028,0.993 ± 0.067,0.982 ± 0.0042,1.01 ± 0.055,1.1 ± 0.19,1.11 ± 0.042,1.375 ± 0.0071,0.9575 ± 0.00071
O=C1NC(=O)/C(=C/c2ccc3c(c2)OC(F)(F)O3)S1,1.285 ± 0.0071,1.09 ± 0.021,1.15 ± 0.13,0.882 ± 0.034,0.944 ± 0.35,1.06 ± 0.24,1.18 ± 0.22,1.03 ± 0.21
CCCS(=O)(=O)Nc1ccc(F)c(C(=O)c2c[nH]c3ncc(Cl)cc23)c1F,1.03 ± 0.08,0.942 ± 0.074,1.12 ± 0.071,0.837 ± 0.013,0.775 ± 0.33,0.746 ± 0.1,1.05 ± 0.11,0.786 ± 0.067
COc1ccc2c(Oc3ccc(NC(=O)c4c(C)n(CC(C)(C)O)n(-c5ccccc5)c4=O)nc3)ccnc2c1,1.15 ± 0.19,1.01 ± 0.016,1.12,0.921 ± 0.08,0.92 ± 0.35,0.99 ± 0.057,1.22 ± 0.078,1.05 ± 0.078
O=c1c(O)c(-c2ccc(O)c(O)c2)oc2cc(O)cc(O)c12 [Quercetin (Sophoretin)],1.19 ± 0.035,1.02 ± 0.046,1.23 ± 0.092,0.92 ± 0.013,1.07 ± 0.014,1.04 ± 0.035,1.16 ± 0.071,0.978 ± 0.073
